Rab9 prom act = activates the Rab9 promoter; AID 485297; 2.8% of 320,000 active; Potency, µM (highest dose often 9.22 µM), for inactives: at the highest dose activation, negative = inhibition, actives largely listed as activators; Huh7 Rab9 promoter-luciferase reporter, luminescence, 24 h; further: % of control where 0% means no effect; nearly all actives have a fitted effect of over 60% in size
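Promoter activation is measured as luciferase luminescence in Huh7 cells stably transfected with a Rab9 promoter–luciferase construct, following 24 h compound exposure at 37 °C and 10 min reagent incubation at ambient temperature.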
NPC1 prom act = activators of NPC1 promoter; Huh7 NPC1 promoter luciferase reporter, 24 h; Potency, µM (doses to about 9.22 µM), for the others: top-dose activation, usual class: activators; 2.4% of 320,000 active; AID 485313; further: % of control where 0% means no effect; nearly all actives have a fitted effect of over 60% in size
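Compounds in DMSO were transferred onto Huh7 NPC1-luciferase reporter cells pre-incubated 2 h; after 24 h at 37 °C, Amplite reagent was dispensed and luminescence recorded 10 min later.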
ELG1 genotox = inducers of genotoxicity in HEK293T ELG1-luciferase cells; HEK293T ELG1-luciferase reporter, luminescence, 16 h; Potency, µM (series often up to 46 µM), inactives show at the highest dose activity change, positive = activation, hits mostly activators; 1.3% of 330,000 active; AID 504466; further: % of control where 0% means no effect; nearly all actives have a fitted effect of over 60% in size
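Quantitative HTS format in 1536-well plates. HEK293T ELG1-luciferase reporter cells receive test compound and are incubated 16 hr at 37 °C, 5% CO2; ONE-Glo added, 30 min room temperature, then luminescence read.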
SMN2 splice up = SMN2 splice variant enhancement; HEK293 SMN2-luciferase splicing reporter, luminescence, 30-36 h; Potency, µM (top dose mostly 46.1 µM), for the others: at the highest dose activity change, positive = activation, usual class: activators; 2.8% of 210,000 active; AID 1458; further: % of control where 0% means no effect; nearly all actives have a fitted effect of over 55% in size
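qHTS luciferase splicing reporter: luminescence rises when SMN2 exon 7 is included in transfected HEK293 cells. Compound exposure lasted 30-36 h at 37C, with 4.5 mM final sodium butyrate as control, followed by a ONE-Glo read.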
FLuc modulator = counter-screen for miR-21 project: firefly luciferase inhibitors or activators; Potency, µM (doses to about 57.5 µM), for inactives: top-dose activity change, negative = inhibition, most hits filed as inhibitors; purified FLuc, Km substrates, luminescence inhibition; AID 588342; P08659; 6.9% of 360,000 active;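 further: plate controls were vehicle for no effect and reference inhibitor for full effect; nearly all actives have a fitted effect of over 55% in size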
Target sequence (P08659 whole entry, looked up): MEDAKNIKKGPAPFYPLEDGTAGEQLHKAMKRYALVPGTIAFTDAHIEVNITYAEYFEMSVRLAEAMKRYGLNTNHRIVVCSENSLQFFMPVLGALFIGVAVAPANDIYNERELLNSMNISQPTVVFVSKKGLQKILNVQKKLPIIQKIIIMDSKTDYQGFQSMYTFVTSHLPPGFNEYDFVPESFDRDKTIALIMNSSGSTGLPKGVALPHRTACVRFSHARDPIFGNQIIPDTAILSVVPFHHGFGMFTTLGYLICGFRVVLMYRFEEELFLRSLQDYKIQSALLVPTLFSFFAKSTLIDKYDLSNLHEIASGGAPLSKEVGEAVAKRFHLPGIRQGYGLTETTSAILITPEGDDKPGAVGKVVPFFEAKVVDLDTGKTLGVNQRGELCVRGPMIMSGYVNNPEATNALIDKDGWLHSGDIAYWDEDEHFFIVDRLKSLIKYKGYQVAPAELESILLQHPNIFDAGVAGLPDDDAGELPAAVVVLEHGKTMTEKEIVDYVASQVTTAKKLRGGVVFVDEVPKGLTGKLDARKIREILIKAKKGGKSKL
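Purified P. pyralis luciferase (10nM final) with 10uM D-luciferin and 10uM ATP (Km levels) in 50mM Tris acetate pH 7.5, 10mM Mg acetate, 0.01% Tween-20, 0.05% BSA; qHTS 6-point titration, ~60 µM downward; luminescence read.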
* marks the source's active call; other numbers are inactive results; u = inconclusive; x = not tested or not shown; [ ] = remark or other dose. Sampled rows, rich in hits. Any-hit rate of the full collection: about 7.5%. The call rests on the fitted dose curve; in most records, active means well fitted curve in the direction sought with a large enough effect; inconclusive means small, poorly fitted or top-dose-only effect, or another doubt; inactive means no such curve, though single readings can be large; an effect the other way counts as inactive or inconclusive. Potency means the concentration at half of the fitted maximal effect.

SMILES	Rab9 prom act	NPC1 prom act	ELG1 genotox	SMN2 splice up	FLuc modulator
Cc1cc2nc(-c3cccc(NC(=O)c4ccc(Br)o4)c3C)oc2cc1C	21%	26%	-3%	-17%	4.3µM*
Cc1ccc(C(=O)NNC(=O)COc2ccc(Cl)cc2C)o1	-3%	-4%	2%	x	11µM*
CC1CN(C(=O)c2cc([N+](=O)[O-])cc([N+](=O)[O-])c2)CC(C)O1 (stereo not given)	3.2µM*	u	u	x	15µM*
CCCc1nc(SCC(=O)NCc2ccco2)c2c(=O)n(C)c(=O)n(C)c2n1	-8%	-3%	-5%	-20%	0%
CCOC(=O)/C=C1\SCC(=O)N1Cc1ccc(Br)cc1	-2%	-1%	3%	-15%	1%
CC(=O)Nc1ccc(S(=O)(=O)N2CCC(C(=O)Nc3nccs3)CC2)cc1	-1%	-2%	0%	x	2%
CC(=O)OCc1ccc2c(c1)OCO2	x	x	x	-11%	x
Cc1sc(N/N=C/c2cccnc2)nc1-c1ccccc1	4%	-2%	-1%	u	17µM*
Cc1ccccc1-c1ccc(C=Nc2c(C)n(C)n(-c3ccccc3)c2=O)o1	2%	2%	3%	-34%	4.8µM*
COc1ccc(C(C)=O)cc1COC(=O)c1c(C)noc1C	-11%	-1%	10%	-2%	0%
Cc1[nH]n(-c2ccccc2)c(=O)c1N=Nc1ccc(C(=O)O)cc1	28%	23%	12%	x	7.6µM*
Cc1c(NC(=O)c2ccc(=O)oc2)c(=O)n(-c2ccccc2)n1C	6%	u	6%	-2%	1%
Fc1ccccc1/C=N/n1c(C2CCCCC2)n[nH]c1=S	0%	1%	5%	x	6%
Cc1ccc2[nH]c3c(N4CCCCCC4)ncnc3c2c1	-15%	-6%	-27%	-69%	19µM*
COc1ccccc1OCCCn1c(=O)sc2ccccc21	29%	14%	12%	18%	15µM*
CCn1c(O)c(C=Nc2ccccc2)sc1=S	2.8µM*	u	u	x	9.5µM*
CN1CCN(c2ccc(NC(=O)c3ccc4c(c3)OCO4)cc2)CC1	1.8µM*	2.5µM*	u	u	11µM*
CN(C)C(=S)Nc1cccc(F)c1	-1%	-1%	-7%	x	0%
CCOC(=O)c1sc2nc(C)cc(C)c2c1NC(=O)c1ccco1	1%	-4%	0%	3%	-1%
CCOC(=O)c1csc(NC(=O)c2ccc(OCC)cc2)n1	u	11%	-6%	-39%	6.7µM*
Cc1ccc(C(=O)N2c3nc(-c4ccco4)nn3C3(CCCCC3)[C@@H]3CCCC[C@@H]32)cc1	x	x	x	x	-1%
O=C(N/N=C/c1ccc(OCc2ccccc2)cc1)c1cccs1	u	u	8%	0%	-12%
O=C(Nc1cnc2ccccn2c1=O)c1ccc(Cl)cc1	2.2µM*	3.5µM*	u	35µM*	15µM*
CCc1ccc(NC(=O)COCc2cc(-c3ccc(F)cc3)on2)cc1	x	x	x	12%	-4%
CCc1nnc(NC(=O)c2nc(SCc3ccc(F)cc3)ncc2Cl)s1	x	x	x	2%	12µM*
SMILES	Rab9 prom act	NPC1 prom act	ELG1 genotox	SMN2 splice up	FLuc modulator
O=C(c1ccc(Cl)cc1)[C@@H]1[C@@H]2C(=O)N(c3cccc4ccccc34)C(=O)[C@@H]2C2c3ccccc3C=NN21 (stereo not given in full)	0%	0%	-2%	-16%	-3%
Clc1ccc(-c2nnc(CCc3ccccc3)o2)c(Cl)c1	2µM*	2.5µM*	u	13µM*	5.4µM*
CCc1nnc(NC(=O)CSc2ccc(-c3ccc(F)cc3)nn2)s1	-3%	2%	u	u	11µM*
Cc1ccc([N+](=O)[O-])cc1S(=O)(=O)Nc1ccc(-c2ccc(N3CCCC3)nn2)cc1	2%	11%	6%	x	u
CCOC(=O)c1sc(NC(=O)Cc2ccc(C)cc2)nc1C	-3%	-5%	-5%	6%	-16%
CSc1ccccc1C(=O)Nc1ncc(C)s1	-1%	-1%	14%	-6%	u
O=c1ccc(-c2ccccc2)nn1Cc1ccc(F)cc1	3%	0%	0%	x	-17%
O=NC1=C(c2c(O)[nH]c3ccccc23)CCCC1	9%	-6%	6%	36%	-1%
O=C(NCc1ccccc1CN1CCCC1)c1cccc(S(=O)(=O)N2CCCC2)c1	-1%	-1%	3%	x	2%
Cc1ccc(S(=O)(=O)CCc2nc3ccccc3s2)cc1	-1%	1%	0%	1%	-18%
COc1ccc(OC)c(-c2nn(-c3ccccc3)cc2C(=O)N2CCc3ccccc3C2)c1	1%	-2%	0%	x	2%
N#Cc1ccccc1COC(=O)c1ccc2c(c1)OCCO2	25%	6%	18%	x	13µM*
O=C(Nc1cccnc1)c1cc(-c2cccs2)on1	u	0%	1%	-12%	1.7µM*
O=C(Cc1ccccc1)N/N=C/c1ccc2c(c1)OCO2	4µM*	2.5µM*	u	16µM*	15µM*
CSc1ccccc1C(=O)OCC(=O)N1CCCC1=O	-4%	0%	2%	x	-2%
CCOC(=O)c1sc2nc3c(cc2c1N)COC(C(C)C)C3 (stereo not given)	u	0.79µM*	0.13µM*	-84%	0.12µM*
CCOC(=O)c1sc(CS(=O)(=O)c2ccc(Cl)cc2)nc1C	-3%	-3%	0%	x	-5%
Cc1ccc(-c2n[nH]c(=S)n2/N=C/c2c(C)nn(-c3ccccc3)c2C)cc1	-2%	-5%	-2%	-6%	7%
O=C(c1ccco1)N1CCN(C(=O)c2cn(-c3ccccc3)nc2-c2ccc(F)cc2)CC1	12%	5%	5%	x	4.8µM*
Cc1cc2nc(-c3cccnc3SCC(=O)NC3CC3)[nH]c2cc1C	u	u	u	16µM*	2.7µM*
COc1cccc(NC(=O)CN(C)C(=O)c2cc(-c3ccc(C)o3)nc3ccccc23)c1	0%	5%	-5%	x	11µM*
Cc1ccc(C=Nc2ccccc2C#N)s1	0%	0%	9%	3%	1.3µM*
COc1cccc(-c2noc(C3CCCN(C(=O)c4ccc(F)cc4F)C3)n2)c1 (stereo not given)	0%	1%	-2%	x	-5%
O=C(/C=C/Nc1ccccc1C(F)(F)F)c1ccco1	0.71µM*	2µM*	2.9µM*	10µM*	1.2µM*
CCOc1ncccc1C(=O)Nc1ccc(-c2cn3ccsc3n2)cc1	2%	-1%	1%	-32%	2%
SMILES	Rab9 prom act	NPC1 prom act	ELG1 genotox	SMN2 splice up	FLuc modulator
Cc1ccsc1C(=O)Nc1ccc2c(c1)OCCO2	0.63µM*	1.3µM*	2.1µM*	2.2µM*	1.9µM*
Cc1nc2c3cc(F)ccc3n(Cc3ccc(F)cc3)c2s1	-2%	-6%	3%	4%	0%
FC(F)(F)c1cccc(N2CCc3cn[nH]c32)c1	-1%	10%	14%	-14%	24µM*
Cc1cc(OCC(=O)N(C)Cc2ccccc2)ccc1Cl	4.5µM*	u	14%	x	15µM*
NC1(C(=O)O)CCCCC1	-3%[46.1 µM]	0%[46.1 µM]	x	11%	x
CN(CC(=O)Nc1ccc(Cl)cc1)C(=O)c1cccc(S(=O)(=O)N2CCN(Cc3ccccc3)CC2)c1	-9%	-10%	-14%	x	2%

From PubChem
